# Experimental data from PubChem BioAssay (NCATS).
# Values joined by “and” are separate entries in the source; they are usually repeats but may differ in a detail not shown here. Equal entries are not always repeated. Inconclusive results are not listed. Active and inactive are the calls of the source. Calls come from the whole dose curve; as a rule, active = well fitted curve in the direction sought with a large enough effect; inconclusive = small, poorly fitted or top-dose-only effect, or another doubt; inactive = no such curve, though single readings can be large or run the other way.
# Experiment: qHTS Assay for Identifying Gametocytocidal Compounds (AID 743244);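 for max response: actives lower the fluorescent signal which means gametocytes are killed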
# Conditions: P. falciparum 3D7 stage III-V gametocytes, alamarBlue, 72 h; max response: stronger effect = lower value
# Method in brief: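 Late gametocytes (III–V), P. falciparum 3D7; 72 h drug, then 24 h alamarBlue; resazurin reduction read by fluorescence.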
# % is set by controls: 0 for no effect and ±100 for the full control effect; potency is the fitted concentration of half-maximal effect.
SMILES,max response,Potency
C[N+]1(C)[C@@H]2CC(OC(=O)[C@H](CO)c3ccccc3)C[C@H]1[C@@H]1O[C@@H]12 (stereo partly drawn),-10.6% (inactive),
CC[C@H]1OC(=O)[C@H](C)[C@@H](O[C@H]2C[C@@](C)(OC)[C@@H](O)[C@H](C)O2)[C@H](C)[C@@H](O[C@@H]2O[C@H](C)C[C@H](N(C)C)[C@H]2O)[C@](C)(O)C[C@@H](C)C(=O)[C@H](C)[C@@H](O)[C@]1(C)O,1.77% (inactive) and 0.604% (inactive),
CC(=O)[C@]1(O)Cc2c(O)c3c(c(O)c2[C@@H](O[C@H]2C[C@H](N)[C@H](O)[C@H](C)O2)C1)C(=O)c1c(O)cccc1C3=O,,5.62 µM (active)
O=C(/C=C/c1ccccc1)NCCO,7.68% (inactive),
O=c1cc(-c2ccccc2)oc2ccccc12,7.39% (inactive),
CO[C@@]1(NC(=O)Cc2cccs2)C(=O)N2C(C(=O)O)=C(COC(N)=O)CS[C@@H]21,-0.875% (inactive) and -15% (inactive),
CC(C(=O)O)c1ccc(C(=O)c2ccccc2)s1 (stereo not drawn),-0.0039% (inactive),
N=C(N)N,-3.24% (inactive),
